Compound activity: PubChem, National Center for Advancing Translational Sciences (NCATS)
HT1080 IDH1KD tx: qHTS for induction of synthetic lethality in tumor cells producing 2HG: qHTS for the HT-1080-IDH1KD cell line; HT-1080 IDH1 knockdown viability, ATP luminescence, 48 h; Potency, µM (titrated, usually from 46.1 µM), inactives show top-dose activity, negative = toxicity, actives largely listed as cytotoxic; 360,000 compounds, 2% hits;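 note: potency is the fitted concentration of half-maximal effect; 0% = DMSO wells and -100% = cell-free medium wells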
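Assay cells: HT-1080 with IDH1 knockdown, 750 per well, RPMI/5% FBS. Exposure: 48 h at 37 °C following 2 h pre-incubation. Read: CellTiter-Glo luminescence; fitted concentration-response, curve class assigned.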
IL-1B inflam inh: qHTS for Inhibitors of Inflammasome Signaling: IL-1-beta AlphaLISA Primary Screen. THP-1 LPS/ATP IL-1B secretion, AlphaLISA, 16 h; active compounds read low. activity change, % at 57.5 µM. 360,000 compounds, 4.7% hits; in the data active = activity change below about -50%; inconclusive = mostly about -30% to -49%; note: % is set by controls: 0 for no effect and ±100 for the full control effect
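THP-1 cells pretreated 1 hr with compounds (up to 57.5 uM final), then stimulated with LPS (250 ng/mL final) plus ATP (1.25 mM final); secreted IL-1B measured by AlphaLISA after 16 hr, decreased signal indicating inhibition.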
TGFb SMAD3 inh: qHTS for Inhibitors of TGF-b; HepG2 CAGA-GFP TGF-b/SMAD3 reporter, GFP fluorescence, 18 h; TGF-beta stimulated, 500 pg/mL final; Potency, µM (top dose mostly 46.1 µM), inactives show top-dose activity, negative = inhibition, usual class: inhibitors; 410,000 compounds, 1.2% hits; note: potency is the fitted concentration of half-maximal effect; % is set by controls: 0 for no effect and ±100 for the full control effect; nearly all actives have a fitted effect of over 65% in size
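Read-out: total well GFP (ex488/em500-530) summed from mean per-cell fluorescence. Cells: HEPG2 CAGA-GFP, 1% FBS DMEM, 18 h at 37 degrees C with 500 pg/mL final TGF-beta. Unstimulated wells served as the full-inhibition control; stimulated DMSO wells = 0%.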
Giardia kill: Small Molecules that selectively kill Giardia lamblia: qHTS. Giardia lamblia trophozoite viability. activity change, % at 7.66 µM, hits read low. 340,000 compounds, 0.15% hits; in the data active = activity change below about -80%; inconclusive = between about -30% and that limit;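 note: parasites exposed to compound for two days anaerobically before the ATP read; % is set by controls: 0 for no effect and ±100 for the full control effect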
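ATP-content bioluminescence gauges trophozoite survival. Cells (100/well) receive compound and incubate anaerobically for 48 hrs at 37 deg C; detection reagent follows for 15-30 min at room temperature.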
HepG2 viability: qHTS for Inhibitors of TGF-b: Cytotox Counterscreen; HepG2 CAGA-GFP viability, ATP luminescence, 18 h; Potency, µM (titrated, usually from 46.1 µM), for inactives: top-dose activity change, negative = cytotoxicity, most hits filed as cytotoxic; 410,000 compounds, 0.76% hits; AID 588856, 2011; note: potency is the fitted concentration of half-maximal effect
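HepG2 CAGA-GFP cells (1000/well, DMEM with 1% FBS) received compound, then TGF-beta at 500 pg/mL final, and were incubated 18 hours at 37 degrees C. Viability was read by CellTiter-Glo luminescence. Media-only wells were set as complete cell-killing and DMSO as no toxicity.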
HT1080NT lethal: qHTS for induction of synthetic lethality in tumor cells producing 2HG: qHTS for the HT-1080-NT fibrosarcoma cell line; HT-1080-NT fibrosarcoma viability, CellTiter-Glo ATP luminescence, 48 h; Potency, µM (doses to about 46.1 µM), for the others: at the top dose activity, negative = less viability, actives largely listed as cytotoxic; 360,000 compounds, 1.6% hits; AID 686970, 2013;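 note: NT is the 2HG producing partner of a matched IDH1 knockdown line; potency is the fitted concentration of half-maximal effect; 0% = DMSO-treated cells and -100% = media-only wells without cells; nearly all actives have a fitted effect of over 55% in size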
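Luminescent CellTiter-Glo readout after 48 hours of compound exposure at 37 degrees C defined viability of HT-1080-NT cells. Activity was normalized to DMSO wells and cell-free media wells; concentration-response curves were fitted and assigned curve classes.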
An asterisk follows results filed as active; ? = inconclusive; / = no result given; [ ] = another dose, or the depositor's remark. Sampled rows, rich in hits. Any-hit rate of the full collection: about 6.5%. Unless noted, calls come from the whole dose curve; as a rule, active = well fitted curve in the direction sought with a large enough effect; inconclusive = small, poorly fitted or top-dose-only effect, or another doubt; inactive = no such curve, though single readings can be large; an effect the other way counts as inactive or inconclusive.

SMILES	HT1080 IDH1KD tx	IL-1B inflam inh	TGFb SMAD3 inh	Giardia kill	HepG2 viability	HT1080NT lethal
Cc1cccc(-n2ncc3c2CCCC3NC(=O)Cn2cccn2)c1C (stereo not given)	-6%	-11	6%	1	2%	-9%
Cc1cccc(Nc2nc(NCc3ccco3)c3ccccc3n2)c1	18µM*	-98*	?	-9	10µM*	?
O=S(=O)(NC1CCCCC1)c1cccs1	8%	6	8%	11	3%	19%
CN(C)c1nc(NCc2ccccc2)nc(SCC(=O)Nc2ccccc2)n1	?	-77*	?	10	0%	?
COc1cccc(NC(=O)CSc2nnc(-c3ccoc3C)n2-c2ccccc2)c1	4%	-4	0%	-6	-17%	2%
O=C(CN1CCN(c2ccc(F)cc2)CC1)N1CCC(Cc2ccccc2)CC1	0%	-52*	-41%	-13	-89%	0%
Cc1[nH]c2ccccc2c1C(=O)/C=C\c1ccccc1Cl	?	-101*	-13%	-1	-3%	?
COc1ccccc1/C=N/NC(=O)c1cccc2ccccc12	-4%	-11	11%	-1	-18%	-17%
COc1ccc(CNC(=O)COc2ccc(C(=O)c3ccc(F)cc3)cc2)cc1	5.2µM*	-8	?	-6	-27%	?
Brc1cccc(-c2nnc(SCc3nc4ccccc4[nH]3)o2)c1	-2%	-56*	?	-17	-6%	11%
CCOC(=O)N1CCC(N(CCN(C)C)C(=S)Nc2cccc(C)c2)CC1	9%	12	10%	-21	5%	12%
COc1ccc(OC)c(-c2csc(NC(=O)Cc3ccccc3OC)n2)c1	-18%	?	-27%	-7	-20%	-2%
CN(CC(=O)Nc1ccc(F)cc1)C(=O)CCc1nc2ccccc2c(=O)[nH]1	-6%	22	-21%	2	-1%	0%
COc1cccc(CC(=O)Nc2sc3c(c2C(N)=O)CCCC3)c1	-19%	31	-13%	-3	-11%	-26%
COc1ccc(-c2nc(CS(=O)(=O)CC(=O)NC3CCCCCC3)c(C)o2)cc1	-4%	-7	15%	12	21%	2%
Cc1c(C(=O)NCc2ccc(F)cc2)sc(=O)n1Cc1ccc(C(=O)c2ccccc2)cc1	-16%	-18	?	/	-7%	-8%
COc1ccc(C)cc1NC(=O)C1CCCN(S(=O)(=O)c2ccc(-n3cnnn3)cc2)C1 (stereo not given)	-1%	-29	3%	5	-1%	1%
COc1ccc(Br)cc1S(=O)(=O)N1CCOCC1	1%	2	-9%	-20	5%	-1%
O=C(C=Cc1ccccc1Cl)c1ccccc1	?	-11	-3%	1	-17%	23µM*
C(=C\c1c[nH]c2ccccc12)/c1nccc2ccccc12	/	/	?	/	11µM*	/
Cc1onc(-c2ccccc2Cl)c1C(=O)NCc1ccco1	-39%	-77*	4%	10	-5%	-24%
Nc1c(C(=O)c2ccccc2)sc2nsc(SCCN3CCCC3)c12	23µM*	-104*	34%	25	-36%	12µM*
CC(=O)Nc1cc(-c2ccccc2CN(C)C)cn2c(-c3ccc(C(C)=O)cc3)cnc12	?	68	-19%	/	-14%	18µM*
CCCc1ccc(OC(=O)c2ccc(O)cc2Cl)cc1	?	-84*	?	-9	-71%	?
Cc1ccc2c(c1)[nH]c1c(=O)n(CCCN3CCOCC3)cnc12	-4%	20	5%	14	-3%	-4%
SMILES	HT1080 IDH1KD tx	IL-1B inflam inh	TGFb SMAD3 inh	Giardia kill	HepG2 viability	HT1080NT lethal
COc1ccc(OC)c(NC(=O)C2CCCN(S(=O)(=O)c3cccc4nsnc34)C2)c1 (stereo not given)	?	-2	-9%	12	13µM*	-6%
COc1ccc(-n2nnnc2S(=O)(=O)Cc2ccc(C(=O)O)cc2)cc1	7.9µM*	-87*	-17%	-5	-6%	14µM*
CCN(CC)S(=O)(=O)c1ccc(N2CCOCC2)c(NC(=O)c2cc(C)cc(C)c2)c1	-10%	-51*	-5%	-6	-42%	-1%
OCC1(CCCc2ccccc2)CCN(C2CCC2)CC1	-13%	-54*	-11%	-4	2%	-7%
O=C(Nc1ccccc1N1CCN(C(=O)c2ccccc2)CC1)c1ccc([N+](=O)[O-])o1	16µM*	2	11µM*	-86*	-198%	?
COc1ccc(CCNc2nc3c(-c4cccc(C(F)(F)F)c4)nnn3c3ccccc23)cc1OC	/	/	?	/	1%	/
C/C=C(/C)C(=O)OC(C)(C)[C@@H]1Cc2c(ccc3ccc(=O)oc23)O1	11%	6	?	-8	2%	6%
Fc1ccc(-c2nnc3ccc(N4CCc5ccccc5C4)nn23)cc1	-20%	-89*	20%	-2	1%	0%
O=C(CN1CCOCC1)Nc1ccc(F)cc1	-1%	9	6%	-26	4%	9%
CC1CN(c2ccc([N+](=O)[O-])c(NCCOc3ccccc3)c2)CC(C)N1 (stereo not given)	21µM*	-59*	?	0	-58%	16µM*
C=C1CCN(c2ccc(C(=O)NCc3ccc(OC)cc3)cc2[N+](=O)[O-])CC1	-4%	-75*	-6%	11	-18%	-16%
CCOc1ncccc1C(=O)N1CCN(S(=O)(=O)c2cccs2)CC1	2%	-7	0%	12	0%	4%
CCC(=O)Nc1nc(C)c(-c2csc(Nc3ccc(C(=O)O)cc3)n2)s1	9%	0	12%	5	-20%	3%
O=C(CN1C(=O)NC(Cc2ccccc2)C1=O)Nc1ccc(F)c(Cl)c1 (stereo not given)	2%	-10	?	-11	2%	-10%
CCC(c1c(C)n(C)n(-c2ccccc2)c1=O)c1c(C)n(C)n(-c2ccccc2)c1=O	0%	-7	2%	-24	-15%	1%
COc1ccc(CN2CCN(C(=O)c3cccc4ccccc34)CC2)cc1Br	?	-65*	?	-21	-14%	?
Cc1ccc(S(=O)(=O)N2CCN(c3ccnc4cc(Cl)ccc34)CC2)cc1C	-16%	?	?	15	3%	-14%
